Experimental data taken from article PMC7862700, “An all-to-all approach to the identification of sequence-specific readers for epigenetic DNA modifications on cytosine”.

Key:
Experiment in all cases: DAPPL (digital affinity profiling via proximity ligation, sequencing); 10 mM Tris-HCl pH 7.5, 50 mM NaCl, 1 mM DTT, 4% glycerol, room temperature, 30 min; GST-TFs on glutathione beads, 16-mer random dsDNA library, 0.1% formaldehyde crosslink after washing; high values mean tight binding
Settings in all cases: protein: recombinant; tags: N-terminal GST; dsDNA, one strand shown
FLI1 = molecular target: T1, FLI1 (Homo sapiens, UniProt Q01543 1-452)
T1 sequence: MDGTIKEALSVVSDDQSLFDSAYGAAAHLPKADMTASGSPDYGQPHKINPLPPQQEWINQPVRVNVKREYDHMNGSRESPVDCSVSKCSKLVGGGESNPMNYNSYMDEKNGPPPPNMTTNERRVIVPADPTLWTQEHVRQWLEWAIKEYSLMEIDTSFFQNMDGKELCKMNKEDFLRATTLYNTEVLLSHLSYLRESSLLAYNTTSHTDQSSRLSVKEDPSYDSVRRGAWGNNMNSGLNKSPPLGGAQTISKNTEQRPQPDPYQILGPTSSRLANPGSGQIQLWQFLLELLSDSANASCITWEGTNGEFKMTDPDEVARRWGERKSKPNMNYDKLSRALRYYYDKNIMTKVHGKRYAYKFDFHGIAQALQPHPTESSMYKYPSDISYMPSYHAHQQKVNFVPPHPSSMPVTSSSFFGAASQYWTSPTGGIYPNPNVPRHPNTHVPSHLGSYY
Summary of the method: (§1)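 Human transcription factors were made in yeast as GST fusions, captured on glutathione beads and barcoded with DNA. With a tag-only sample included, the pool was incubated with 200 nmole of a random double-stranded 16-mer DNA library in Tris/NaCl/DTT/glycerol buffer at room temperature for 30 min, then crosslinked with 0.1% formaldehyde after washing, ligated by proximity, amplified and sequenced. For binding signal, each hexamer's read frequency for a factor is divided by its frequency for the tag-only sample.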

ELK1 = molecular target: T2, ELK1 (Homo sapiens, UniProt P19419 1-428)
T2 sequence: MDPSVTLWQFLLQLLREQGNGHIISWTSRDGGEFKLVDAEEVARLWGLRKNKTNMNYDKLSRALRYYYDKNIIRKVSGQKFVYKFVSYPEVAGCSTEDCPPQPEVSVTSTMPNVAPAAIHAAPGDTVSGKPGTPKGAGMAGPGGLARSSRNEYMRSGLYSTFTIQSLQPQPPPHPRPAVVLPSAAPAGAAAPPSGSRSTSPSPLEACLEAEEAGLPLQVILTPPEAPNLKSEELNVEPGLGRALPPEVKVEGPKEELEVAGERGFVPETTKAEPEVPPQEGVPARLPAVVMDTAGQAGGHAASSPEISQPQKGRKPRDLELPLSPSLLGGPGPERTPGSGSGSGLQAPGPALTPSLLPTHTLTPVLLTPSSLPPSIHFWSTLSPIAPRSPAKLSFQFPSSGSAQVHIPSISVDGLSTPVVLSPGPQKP
Summary of the method: as §1

GABPA = molecular target: T3, GABPA (Homo sapiens, UniProt Q06546 1-454)
T3 sequence: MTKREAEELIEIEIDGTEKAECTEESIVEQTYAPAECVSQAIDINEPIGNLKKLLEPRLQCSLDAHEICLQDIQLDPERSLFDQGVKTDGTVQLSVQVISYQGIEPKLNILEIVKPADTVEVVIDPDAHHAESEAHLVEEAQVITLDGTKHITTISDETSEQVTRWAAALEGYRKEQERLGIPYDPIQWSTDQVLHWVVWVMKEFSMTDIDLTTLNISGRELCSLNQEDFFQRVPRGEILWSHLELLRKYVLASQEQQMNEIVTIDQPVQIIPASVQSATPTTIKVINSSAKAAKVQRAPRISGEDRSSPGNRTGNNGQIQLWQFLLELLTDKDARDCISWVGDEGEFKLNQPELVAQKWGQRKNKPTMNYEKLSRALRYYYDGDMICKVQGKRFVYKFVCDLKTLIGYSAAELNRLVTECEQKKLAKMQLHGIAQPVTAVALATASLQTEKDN
Summary of the method: as §1

ERG = molecular target: T4, ERG (Homo sapiens, UniProt P11308 1-479)
T4 sequence: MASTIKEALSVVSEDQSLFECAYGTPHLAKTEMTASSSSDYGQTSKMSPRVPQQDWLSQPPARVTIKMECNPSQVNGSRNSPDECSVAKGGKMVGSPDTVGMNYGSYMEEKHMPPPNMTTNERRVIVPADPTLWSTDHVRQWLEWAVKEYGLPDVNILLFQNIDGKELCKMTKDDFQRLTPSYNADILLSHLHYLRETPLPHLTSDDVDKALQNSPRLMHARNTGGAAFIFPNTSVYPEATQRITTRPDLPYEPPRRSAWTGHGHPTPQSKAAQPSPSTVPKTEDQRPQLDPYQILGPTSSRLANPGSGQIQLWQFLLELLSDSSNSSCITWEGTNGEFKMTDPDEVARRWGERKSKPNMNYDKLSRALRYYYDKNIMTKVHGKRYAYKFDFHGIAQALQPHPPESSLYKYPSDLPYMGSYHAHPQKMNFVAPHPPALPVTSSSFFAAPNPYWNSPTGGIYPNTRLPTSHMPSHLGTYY
Summary of the method: as §1

ELF1 = ELF1 (Homo sapiens, UniProt P32519 1-619)
Summary of the method: as §1

EHF = molecular target: T5, EHF (Homo sapiens, UniProt Q9NZC4 1-300)
T5 sequence: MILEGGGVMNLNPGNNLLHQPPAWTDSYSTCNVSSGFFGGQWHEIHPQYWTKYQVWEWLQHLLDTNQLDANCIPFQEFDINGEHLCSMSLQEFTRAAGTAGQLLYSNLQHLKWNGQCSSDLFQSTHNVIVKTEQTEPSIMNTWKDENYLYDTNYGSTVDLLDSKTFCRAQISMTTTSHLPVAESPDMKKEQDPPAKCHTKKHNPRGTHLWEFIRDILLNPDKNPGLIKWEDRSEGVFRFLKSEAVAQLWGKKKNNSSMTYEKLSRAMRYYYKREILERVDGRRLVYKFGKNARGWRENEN
Summary of the method: as §1

SPI1 = SPI1 (Homo sapiens, UniProt P17947 1-270)
Summary of the method: as §1

SPIB = SPIB (Homo sapiens, UniProt Q01892 1-262)
Summary of the method: as §1

ELK3 = molecular target: T6, ELK3 (Homo sapiens, UniProt P41970 1-407)
T6 sequence: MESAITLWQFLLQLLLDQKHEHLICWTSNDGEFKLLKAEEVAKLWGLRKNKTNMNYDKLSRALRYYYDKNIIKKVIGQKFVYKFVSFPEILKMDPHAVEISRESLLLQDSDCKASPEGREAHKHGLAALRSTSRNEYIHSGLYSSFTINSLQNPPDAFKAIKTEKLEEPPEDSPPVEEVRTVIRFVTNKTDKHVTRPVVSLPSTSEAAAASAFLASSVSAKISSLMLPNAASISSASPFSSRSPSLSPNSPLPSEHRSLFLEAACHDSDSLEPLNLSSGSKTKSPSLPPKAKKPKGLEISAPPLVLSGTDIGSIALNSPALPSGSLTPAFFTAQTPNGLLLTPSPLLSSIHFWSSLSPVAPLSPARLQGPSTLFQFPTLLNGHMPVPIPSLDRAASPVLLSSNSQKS
Summary of the method: as §1

ELF1, sequence (P32519 whole entry): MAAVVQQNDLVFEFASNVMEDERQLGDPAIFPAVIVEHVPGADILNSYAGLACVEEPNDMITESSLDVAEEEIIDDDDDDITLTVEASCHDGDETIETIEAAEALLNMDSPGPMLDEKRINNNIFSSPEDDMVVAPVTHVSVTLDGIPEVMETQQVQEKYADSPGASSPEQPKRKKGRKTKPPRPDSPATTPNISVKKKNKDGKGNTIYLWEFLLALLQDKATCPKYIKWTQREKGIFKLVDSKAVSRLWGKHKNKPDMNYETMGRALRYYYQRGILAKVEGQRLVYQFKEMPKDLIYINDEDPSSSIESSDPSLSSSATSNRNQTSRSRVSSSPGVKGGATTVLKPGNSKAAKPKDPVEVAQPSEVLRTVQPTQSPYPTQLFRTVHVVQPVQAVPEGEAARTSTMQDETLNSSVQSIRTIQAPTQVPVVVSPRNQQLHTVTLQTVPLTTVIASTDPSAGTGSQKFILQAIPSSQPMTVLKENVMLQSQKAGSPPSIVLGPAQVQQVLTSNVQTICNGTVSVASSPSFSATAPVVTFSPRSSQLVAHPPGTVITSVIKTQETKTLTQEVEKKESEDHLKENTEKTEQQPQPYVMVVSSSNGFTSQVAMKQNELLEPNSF
SPIB, sequence (Q01892 whole entry): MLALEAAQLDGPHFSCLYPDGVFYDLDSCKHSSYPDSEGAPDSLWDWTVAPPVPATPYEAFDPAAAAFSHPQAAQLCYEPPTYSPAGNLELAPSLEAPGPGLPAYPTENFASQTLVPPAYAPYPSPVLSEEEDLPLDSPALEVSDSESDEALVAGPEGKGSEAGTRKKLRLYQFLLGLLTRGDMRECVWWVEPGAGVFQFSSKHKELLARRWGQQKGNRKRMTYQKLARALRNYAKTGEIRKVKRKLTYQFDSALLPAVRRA

| Sequence | binding signal (FLI1) | binding signal (ELK1) | binding signal (GABPA) | binding signal (ERG) | binding signal (ELF1) | binding signal (EHF) | binding signal (SPI1) | binding signal (SPIB) | binding signal (ELK3) |
| --- | --- | --- | --- | --- | --- | --- | --- | --- | --- |
| TTTAGC | 1.04 fold enrichment (6-mer frequency, TF over GST control) | 1.05 fold enrichment (6-mer frequency, TF over GST control) | 1.2 fold enrichment (6-mer frequency, TF over GST control) | 1.16 fold enrichment (6-mer frequency, TF over GST control) | 1.19 fold enrichment (6-mer frequency, TF over GST control) | 1.12 fold enrichment (6-mer frequency, TF over GST control) | 1.05 fold enrichment (6-mer frequency, TF over GST control) | 1.14 fold enrichment (6-mer frequency, TF over GST control) | 1.09 fold enrichment (6-mer frequency, TF over GST control) |
| ATCCCT | 1.35 fold enrichment (6-mer frequency, TF over GST control) | 1.28 fold enrichment (6-mer frequency, TF over GST control) | 1.22 fold enrichment (6-mer frequency, TF over GST control) | 1.24 fold enrichment (6-mer frequency, TF over GST control) | 1.31 fold enrichment (6-mer frequency, TF over GST control) | 1.22 fold enrichment (6-mer frequency, TF over GST control) | 1.16 fold enrichment (6-mer frequency, TF over GST control) | 1.27 fold enrichment (6-mer frequency, TF over GST control) | 1.12 fold enrichment (6-mer frequency, TF over GST control) |
| TCAACT | 1.31 fold enrichment (6-mer frequency, TF over GST control) | 1.31 fold enrichment (6-mer frequency, TF over GST control) | 1.34 fold enrichment (6-mer frequency, TF over GST control) | 1.31 fold enrichment (6-mer frequency, TF over GST control) | 1.31 fold enrichment (6-mer frequency, TF over GST control) | 1.35 fold enrichment (6-mer frequency, TF over GST control) | 1.36 fold enrichment (6-mer frequency, TF over GST control) | 1.3 fold enrichment (6-mer frequency, TF over GST control) | 1.22 fold enrichment (6-mer frequency, TF over GST control) |
| AACGCT | 1.16 fold enrichment (6-mer frequency, TF over GST control) | 1.22 fold enrichment (6-mer frequency, TF over GST control) | 1.22 fold enrichment (6-mer frequency, TF over GST control) | 1.19 fold enrichment (6-mer frequency, TF over GST control) | 1.27 fold enrichment (6-mer frequency, TF over GST control) | 1.23 fold enrichment (6-mer frequency, TF over GST control) | 1.17 fold enrichment (6-mer frequency, TF over GST control) | 1.21 fold enrichment (6-mer frequency, TF over GST control) | 1.2 fold enrichment (6-mer frequency, TF over GST control) |
| TCACGA | 1.09 fold enrichment (6-mer frequency, TF over GST control) | 1.19 fold enrichment (6-mer frequency, TF over GST control) | 1.09 fold enrichment (6-mer frequency, TF over GST control) | 1.1 fold enrichment (6-mer frequency, TF over GST control) | 1.13 fold enrichment (6-mer frequency, TF over GST control) | 1.21 fold enrichment (6-mer frequency, TF over GST control) | 1.06 fold enrichment (6-mer frequency, TF over GST control) | 1.04 fold enrichment (6-mer frequency, TF over GST control) | 1.21 fold enrichment (6-mer frequency, TF over GST control) |
| AACAAC | 1.24 fold enrichment (6-mer frequency, TF over GST control) | 1.31 fold enrichment (6-mer frequency, TF over GST control) | 1.24 fold enrichment (6-mer frequency, TF over GST control) | 1.29 fold enrichment (6-mer frequency, TF over GST control) | 1.3 fold enrichment (6-mer frequency, TF over GST control) | 1.29 fold enrichment (6-mer frequency, TF over GST control) | 1.3 fold enrichment (6-mer frequency, TF over GST control) | 1.23 fold enrichment (6-mer frequency, TF over GST control) | 1.34 fold enrichment (6-mer frequency, TF over GST control) |
| CGTATA | 1.12 fold enrichment (6-mer frequency, TF over GST control) | 1.23 fold enrichment (6-mer frequency, TF over GST control) | 1.17 fold enrichment (6-mer frequency, TF over GST control) | 1.11 fold enrichment (6-mer frequency, TF over GST control) | 1.11 fold enrichment (6-mer frequency, TF over GST control) | 1.09 fold enrichment (6-mer frequency, TF over GST control) | 1.13 fold enrichment (6-mer frequency, TF over GST control) | 1.25 fold enrichment (6-mer frequency, TF over GST control) | 1.16 fold enrichment (6-mer frequency, TF over GST control) |
